Broadly, the inhibition is the change of the read-out against control, counted positive when it falls.

Among the data in PubChem BioAssay AID629 (Emory University Molecular Libraries Screening Center, 2007) are inhibition values, retold here.

Among all 86,000 compounds or so, about 1,400 (1.6%) were called active. This is one part of a sample in which actives are shown more often than they occur. A number with no mark means an inactive call. Rule as the data show it: active = inhibition above about 50%; inactive = the rest.

The target in this experiment is Estrogen receptor (Homo sapiens) (UniProt P03372). The experiment is described as follows: ERα–SRC-1 coactivator interaction inhibitors, primary screen, biochemical, TR-FRET, ERα LBD, estradiol-bound (AID 629).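 Also: 0% = receptor plus peptide control and 100% = peptide only without receptor.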 Conditions: TR-FRET ER-alpha LBD / SRC-1 peptide, at 25.6 µM, hits give high values.
Chain of Estrogen receptor (Homo sapiens) (P03372 whole entry, looked up, the tested form may be a part): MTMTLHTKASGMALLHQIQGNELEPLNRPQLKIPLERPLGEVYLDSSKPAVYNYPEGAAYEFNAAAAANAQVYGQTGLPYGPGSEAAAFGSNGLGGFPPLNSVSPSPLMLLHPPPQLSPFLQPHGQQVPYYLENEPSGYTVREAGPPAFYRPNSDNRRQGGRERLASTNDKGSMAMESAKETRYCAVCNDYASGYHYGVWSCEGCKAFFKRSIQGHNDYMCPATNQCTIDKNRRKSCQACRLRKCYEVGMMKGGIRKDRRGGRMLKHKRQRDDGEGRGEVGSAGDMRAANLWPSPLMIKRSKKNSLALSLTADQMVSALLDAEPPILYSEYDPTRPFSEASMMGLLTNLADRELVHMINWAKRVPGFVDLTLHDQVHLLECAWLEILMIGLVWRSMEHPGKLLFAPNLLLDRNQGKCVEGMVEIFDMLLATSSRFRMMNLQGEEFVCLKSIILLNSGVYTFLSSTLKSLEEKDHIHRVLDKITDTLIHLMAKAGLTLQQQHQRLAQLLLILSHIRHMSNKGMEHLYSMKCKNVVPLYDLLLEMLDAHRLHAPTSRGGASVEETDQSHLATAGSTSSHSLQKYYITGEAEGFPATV
Turning to `CCN1C(=O)/C(=C2/Sc3ccc(OC)cc3N2C)SC1=Nc1ccc(C)cc1`, the inhibition is 18.8%.

Consider `c1ccc(-c2nc(NCc3ccco3)c3ccccc3n2)cc1`, for which the inhibition is 2.5%.

Take `COc1ccc(-c2nnc(SCC(=O)c3ccc4c(c3)OCCO4)o2)cc1`: the inhibition is 22.7%.

Take `O=S(=O)(Cc1cc(Sc2ccccc2)nc(-c2ccccc2)n1)c1ccccc1`: the inhibition is -0.05%.

On to `CC1=C(C(=O)Nc2ccccc2)C(c2ccco2)C(C#N)=C(SCC(N)=O)N1` (stereo unspecified), for which the inhibition is -3.05%.

As to `COc1ccc(CN(C(=O)CSc2nnc(-c3ccc(OC)c(OC)c3)o2)c2ccc(F)cc2)cc1`, the inhibition was -6.76%.

In the case of `C/C=C/C(=O)Nc1nnc(C(C)C)s1`, the inhibition is -19.7%.

Turning to `CCCc1noc2c1/C(=N\O)CCC2`, the inhibition was -11.6%.

In the case of `O=C(CSc1nc2cccnc2n1Cc1ccccc1)N1CCc2ccccc21`, the inhibition is 34.4%.

For `CCOC(=O)/C=c1\s/c(=C\c2ccccc2OC)c(=O)n1CC(=O)N1CCOCC1`, the inhibition is -4.48%.

For the compound `O=S(=O)(NN=C1CCCCCCC1)c1ccc(Br)cc1`, the inhibition is -3.65%.

With `COc1ccc(-c2nnc(SCC(=O)c3ccco3)n2-c2ccccc2)cc1`, the inhibition was 11%.

Turning to `CCOC(=O)c1c(NC(=O)c2ccc(Br)o2)sc2c1CCCC2`, the inhibition was 7.77%.

Turning to `Cc1ccc(Cn2c(C)nc3c(c2=O)c2nc4ccccc4nc2n3Cc2ccco2)cc1`, the inhibition was 45.1%.

Turning to `COc1ccc(OC)c(NC(=O)c2cnn(-c3ccccc3Cl)c2NC(=O)c2ccco2)c1`, the inhibition was -3.16%.

Turning to `COC(=O)c1cn(-c2ccccc2)nc1-c1cccnc1`, the inhibition was 1.49%.

As for `CCC(C)n1[nH]c(=O)cc1N` (stereo unspecified), the inhibition is 60.4% (active).

As to `CCCCOc1ccc(C(=O)NCc2ccncc2)cc1`, the inhibition was 1.95%.

As to `COc1cccc(NC(=O)CN2CCN(c3nc(-c4cccc(OC)c4)cs3)CC2)c1`, the inhibition is -8.12%.

For the compound `O=C(Nc1ccc2oc(-c3ccc4ccccc4c3)nc2c1)c1cccs1`, the inhibition is 55% (active).

For `COC(=O)c1cc(NC2c3ccccc3C(=O)N2c2ccc(Cl)cn2)cc(C(=O)OC)c1` (stereo unspecified), the inhibition is 66.6% (active).

`C=C(C)CNC(=S)/N=c1\scc(C)n1CC`: the inhibition is 64.7% [fluorescence artefact?] (active).

With `Cc1cccc(C(=O)Nc2ccccc2N2CCN(c3ccc(F)cc3)CC2)c1`, the inhibition is -12.2%.

Take `COc1ccc(CC(=O)Nc2ccc(-c3nnc(-c4ccc(C)cc4)o3)cc2)cc1`: the inhibition is 8.24%.

Consider `CC(=O)c1cccc(NC(=O)Nc2ccc(C)cc2)c1`, for which the inhibition is 4.59%.

For the compound `Cc1nc(-c2ccc(NC(=O)c3cccs3)cc2)cs1`, the inhibition was -16.8%.

Consider `CCn1c(=N)c(C(=O)NCCCOC)cc2c(=O)n3cccc(C)c3nc21`, for which the inhibition is -7.26%.

For the compound `Cc1nc(NNC(=O)c2ccccc2)cc(-c2ccccc2)n1`, the inhibition is -1.45%.

Consider `COc1ccc(-c2nn3c(-c4ccccc4)nnc3s2)cc1OC`, for which the inhibition is 3.83%.

As for `COc1ccc(C(=O)Cc2cnn(-c3ccccc3)c2)c(O)c1`, the inhibition was -7.1%.

Take `C=CCO/N=C(\C)c1c(O)c(C)c(-c2ccccc2)n(-c2ccccc2)c1=O`: the inhibition was 2.56%.

With `COc1ccc(NC(=O)CSc2nnc(-c3cccs3)n2Cc2ccco2)cc1OC`, the inhibition was -0.83%.

Take `CCOc1cc(N2CCOCC2)c(OCC)cc1NC(=O)COc1cccc2cccnc12`: the inhibition was 94.2% [fluorescence artefact?] (active).

As to `COC(=O)c1cc2nc(-c3ccccc3)cc(C(F)(F)F)n2n1`, the inhibition is -12%.

Turning to `CCOc1ccccc1/C=c1\sc2nc(-c3ccco3)nn2c1=O`, the inhibition is 57.2% (active).

For `CCOc1ccccc1C(=O)NCc1ccco1`, the inhibition is 10.6%.

Turning to `O=C(N/N=C\c1cccc(Br)c1)c1ccccc1-n1cccc1`, the inhibition is -1.04%.

Take `Cc1ccc2[nH]c(=O)c(-c3nc4c(C)cccn4c3NCc3ccco3)cc2c1`: the inhibition is 92.7% [fluorescence artefact?] (active).

As to `Cc1cc(N2CCN(S(=O)(=O)c3ccc(C)c(C)c3)CC2)c2ccccc2n1`, the inhibition was 16.1%.

On to `Cc1cc(NC(=O)CSc2nc(C(C)C)nc3sc4c(c23)CCC(C)C4)no1` (stereo unspecified), for which the inhibition is -14.6%.

Turning to `O=C(Nc1ccccc1)Nc1ccccc1C(=O)NCc1ccco1`, the inhibition is -4.11%.

Take `COc1ccc(CC(=O)Nc2ccc(-c3nnc(-c4ccccc4)o3)cc2)cc1`: the inhibition is 40.1%.

For `COc1nc(NC2CCCCC2)nc(N2CCCCCC2)n1`, the inhibition is 6.7%.

In the case of `O=C1N=C(N2CCCC2)S/C1=C\c1cccc(Br)c1`, the inhibition is -3.71%.

With `Cc1ccc(Nc2nc(CSc3nnnn3-c3ccccc3)cc(=O)[nH]2)cc1`, the inhibition was 66.8% [fluorescence artefact?] (active).

On to `O=C(Cc1cccc2ccccc12)Nc1ccc2oc(-c3ccccc3)nc2c1`, for which the inhibition was -1.24%.

Consider `CCOC(=O)/C(C#N)=C\c1c(C)cc(C)c(COC(C)=O)c1C`, for which the inhibition was -6.55%.

In the case of `COc1ccc(C)cc1S(=O)(=O)NCCc1ccccc1`, the inhibition was 8.31%.

With `CCO/C([O-])=N/c1c[n+](N2CCOCC2)no1`, the inhibition was 51.1% (active).

On to `COc1ccc(S(=O)(=O)NCc2ccc(C(=O)N(C)Cc3ccco3)cc2)cc1`, for which the inhibition was 2.78%.

Consider `COc1ccc(N2CCN(C(=O)CSc3ncnc4c3cnn4-c3ccc(OC)cc3)CC2)cc1`, for which the inhibition is -7.43%.

Regarding `CCc1nc2oc3ccccc3c(=O)c2c(=O)n1Cc1ccc(OC)cc1`, the inhibition was 21%.

With `Cc1cc(C)n(-c2nnc(C)n2NC(=O)c2cccc(Cl)c2)n1`, the inhibition is -8.09%.

As for `CCCCCCc1cc2cc(-c3nnc(-c4cccc(OC)c4)o3)c(=O)oc2cc1O`, the inhibition is -2.99%.

Turning to `COc1ccc(C)cc1-n1nnnc1SCC(=O)c1cc(C)n(Cc2ccco2)c1C`, the inhibition is 56% [fluorescence artefact?] (active).

In the case of `Cc1nc2sc(C(c3ccco3)N3CCOCC3)c(O)n2n1` (stereo unspecified), the inhibition was -24%.

Take `O=C(c1cn(-c2ccccc2)nc1-c1cccnc1)N1CCCCC1`: the inhibition is 93.3% [fluorescence artefact?] (active).

On to `COc1ccc(Cl)cc1NC(=O)c1oc(C)nc1C`, for which the inhibition is 53.9% (active).

Consider `COC(=O)c1cc(OC)ccc1-c1ccc(OC)cc1`, for which the inhibition was -2.99%.

For `CC1CCc2c(sc(NC(=O)c3ccc(Cn4cc(Br)cn4)o3)c2C(N)=O)C1` (stereo unspecified), the inhibition was 50.6% (active).

Take `OC(CN=c1sc2ccccc2n1CC(O)COc1ccccc1)COc1ccccc1` (stereo unspecified): the inhibition was -21.1%.

Turning to `COc1ccccc1NC(=O)CN1CCN(S(=O)(=O)c2ccc(Br)cc2)CC1`, the inhibition is 39.3%.

Turning to `CCCC1(C(=O)OCC)NC(c2ccc(N(C)C)cc2)C2C(=O)N(c3ccc4c(c3)OCCO4)C(=O)C21` (stereo unspecified), the inhibition is -19%.

Consider `CC(C)(C)c1cc(=O)n2c(nc3ccccc32)[nH]1`, for which the inhibition was 11.3%.

As for `CSc1ccc(S(=O)(=O)Nc2cccc(F)c2)cc1`, the inhibition is 61.3% (active).

Consider `CC1(C)C2CCC13CS(=O)(=O)NC3C2` (stereo unspecified), for which the inhibition is 3.36%.

As for `Cn1c(=NC(=O)c2cnccn2)sc2ccccc21`, the inhibition is 56.8% [fluorescence artefact?] (active).

Consider `CS(=O)(=O)c1ccc2c(c1)SC1=NC(=O)/C(=C/c3ccco3)C(=N)N12`, for which the inhibition was 82.8% [fluorescence artefact?] (active).

In the case of `O=C(COC(=O)CCC(=O)c1cccs1)NCc1ccco1`, the inhibition is 71.3% (active).

With `COC(=O)C1=C(Nc2ccc(C)cc2)C=C(C)C(C(=O)OC)C1c1ccc(F)cc1` (stereo unspecified), the inhibition is -7.97%.

With `O=C(Cc1ccccc1)n1nc(-c2ccccc2)nc1NCc1ccco1`, the inhibition is -2.71%.

As for `CCNCc1cc2cc(C)ccc2[nH]c1=O`, the inhibition is 5.96%.

Regarding `CC(Sc1nc2ccccc2c(=O)n1Cc1ccco1)C(=O)c1ccccc1` (stereo unspecified), the inhibition was 4.97%.

On to `Cc1ccc(/C=N/NC(=O)C2=NNC(c3ccccc3)(c3ccccc3)C2)c(O)c1`, for which the inhibition was 21.9%.

With `O=C(CN1CCN(S(=O)(=O)c2ccc(F)cc2)CC1)Nc1ccccc1F`, the inhibition was 64.5% [fluorescence artefact?] (active).

On to `CC1(C)CCc2nc(SCc3ccccc3)c(C#N)cc2C1`, for which the inhibition was -2.01%.

For `Cc1ccc(-n2c(SCC(=O)Nc3ccc4c(c3)OCO4)nnc2-c2ccoc2C)cc1`, the inhibition was -0.65%.

As to `COc1ccc(CNC(=O)c2cc3c(=O)n4ccccc4nc3n(CC3CCCO3)c2=N)cc1` (stereo unspecified), the inhibition was 3.23%.

For `COc1ccc(C)c2sc(=NC(=O)c3ccc(C#N)cc3)n(C)c12`, the inhibition is 79.7% [fluorescence artefact?] (active).

With `CCN(CC)C(=O)CSc1nc2ccccc2o1`, the inhibition was -2.4%.

Regarding `Cc1nc2ccc(C(=O)N3CCN(c4ccccc4)CC3)cc2s1`, the inhibition is -14.9%.

With `CCOC(=O)c1[nH]c2ccc(OC)cc2c1NC(=O)CCN1CCN(Cc2ccccc2)CC1`, the inhibition was 0.69%.

As to `CCOC(=O)c1ccc2c(c1)nc(SCC(=O)NC(C)C)n2CC`, the inhibition is 26.4%.

Take `O=C(c1cccc(F)c1)N1CCC(O)(c2cccnc2)CC1`: the inhibition was 1.95%.

As to `O=S(=O)(NCCNS(=O)(=O)c1ccccc1)c1ccccc1`, the inhibition is -4.42%.

Turning to `COCCCn1c2nc3ccccc3nc2c2c(=O)n(Cc3ccc(Cl)cc3)c(C)nc21`, the inhibition is 22.2%.

For `COC(=O)/C(NC(C)=O)=C(\C)c1ccc(Cl)cc1`, the inhibition was -8.11%.

As for `COC(=O)CSc1nc(C)c2ccc(OC)cc2n1`, the inhibition was -6.48%.

For `Cc1ccc(-n2c(SCC(=O)Nc3ccc4c(c3)OCO4)nnc2-c2ccccn2)cc1`, the inhibition was -7.91%.

On to `C=CCn1c(CC(=O)Nc2cccc(OC)c2)nnc1SCC(=O)NC1CCCCC1`, for which the inhibition was -5.03%.

With `Clc1ccc(COn2c(-c3ccc(Cl)cc3Cl)nc3ncccc32)cc1`, the inhibition is 27.7%.
